PLCb3 inh – inhibitors of human phospholipase C beta3 | Q01970 | Purified PLC-beta3, fluorogenic substrate, fluorescence | inhibition, % at 12.2 µM | 0.18% of 370,000 active | AID 720704; in the data active = inhibition above about 11%
UHRF1 MBD2 ctr – UHRF1 methyl-DNA binding inhibition. AID 687016. 0.75% of 370,000 active. inhibition, % at 4.4 µM. UHRF1 binding to methylated oligo, TR-FRET. Q96T88; in the data active = inhibition above about 21%;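 also: UHRF1 SRA domain binding a hemimethylated CpG hairpin DNA probe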
Target sequence (Q96T88 whole entry, looked up, the tested form may be a part): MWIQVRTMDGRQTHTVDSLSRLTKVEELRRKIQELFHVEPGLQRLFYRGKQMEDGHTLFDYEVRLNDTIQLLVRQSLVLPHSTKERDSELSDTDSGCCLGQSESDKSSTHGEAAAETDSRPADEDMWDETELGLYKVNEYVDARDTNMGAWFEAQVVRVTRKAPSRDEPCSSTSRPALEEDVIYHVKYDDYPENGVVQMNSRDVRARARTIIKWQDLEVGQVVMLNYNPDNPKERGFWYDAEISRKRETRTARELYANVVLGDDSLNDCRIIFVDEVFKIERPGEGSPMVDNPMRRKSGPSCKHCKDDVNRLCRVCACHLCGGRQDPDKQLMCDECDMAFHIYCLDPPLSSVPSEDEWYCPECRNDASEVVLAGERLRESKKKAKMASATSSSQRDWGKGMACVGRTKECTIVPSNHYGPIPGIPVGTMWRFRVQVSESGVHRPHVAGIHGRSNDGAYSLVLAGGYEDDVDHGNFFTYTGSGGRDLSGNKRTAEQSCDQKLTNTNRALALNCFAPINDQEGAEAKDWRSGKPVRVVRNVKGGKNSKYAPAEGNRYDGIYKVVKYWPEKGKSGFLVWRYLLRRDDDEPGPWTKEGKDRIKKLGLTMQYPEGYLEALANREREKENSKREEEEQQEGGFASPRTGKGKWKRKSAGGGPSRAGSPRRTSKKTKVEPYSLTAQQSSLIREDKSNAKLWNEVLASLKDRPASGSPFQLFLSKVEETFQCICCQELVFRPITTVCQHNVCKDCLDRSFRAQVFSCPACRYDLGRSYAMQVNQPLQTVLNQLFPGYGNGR
PLC-gamma1 inh – inhibitors of human phospholipase C gamma1; purified PLC-gamma1, fluorogenic substrate, fluorescence; AID 720700; P19174; inhibition, % at 12.2 µM; 0.84% of 370,000 active; in the data active = inhibition above about 9.5%
MBD2 inh – blocks human MBD2 binding to methylated DNA; TR-FRET, MBD2 binding to methylated oligonucleotide; AID 686964; inhibition, % at 4.4 µM; 0.31% of 370,000 active; Q9UBB5; in the data active = inhibition above about 13%
LEDGF integ inh – blocks HIV-1 LEDGF/p75-dependent DNA integration; TR-FRET IN-LEDGF/p75 DNA integration, Eu/Cy5; inhibition, % at 3.7 µM; 0.64% of 370,000 active;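 active = inhibition above the screen-wide mean plus 3 SD, cut at about 13% in these data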;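 also: signal is the Cy5 over europium emission ratio at 671 and 618 nm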
Of the large screens only hits and unclear results are named; the others gave an inactive call. In the library only some 2.4% were active in any assay of this set; here they are far more common.

CCN=c1scc(C)n1/N=C/c1cc(Br)c(O)c(Br)c1	none
CCOc1ccc(CCNC(=O)C2CC(=O)N(CCc3ccccc3)C2)cc1OCC (stereo not drawn)	none
Cn1cccc1-c1nc2ccc(NC(=O)c3ccccc3)cc2[nH]1	none
COc1ccc(S(=O)(=O)N2CCC(C(=O)Nc3nccs3)CC2)cc1	UHRF1 MBD2 ctr 30
Cc1cc(C)c(S(=O)(=O)Nc2ccc3c(c2)CCC3)c(C)c1	PLC-gamma1 inh 13
CC(C)(C)c1ccc2c(c1)OC(C(=O)N/N=C/c1ccc[nH]1)CO2 (stereo not drawn)	none
O=S(=O)(c1ccccc1)N1CCN(c2cccc(Cl)c2)CC1	none
O=C(NCCc1c[nH]c2ccccc12)OCc1cn(-c2cccc(C(F)(F)F)c2)nn1	none
CCOC(=O)CSC1=C(C#N)C(=O)NC(c2ccc(OC)cc2)S1 (stereo not drawn)	PLCb3 inh 17, PLC-gamma1 inh 14
Cn1c(SCC(=O)N2CCN(c3ccccc3)CC2)nnc1-c1ccncc1	none
CC(C)NC(=O)c1ccccc1NS(=O)(=O)c1ccc(Br)s1	none
Cc1cccc(NC(=O)COc2ccc3oc4c(c3c2)CCCC4)n1	UHRF1 MBD2 ctr 73
CN(C)c1ccc(C=C2C=Cc3ccccc32)cc1	none
O=C(NC1CCCCN(Cc2ccc(OC(F)(F)F)cc2)C1=O)c1ccc(F)c(F)c1 (stereo not drawn)	none
O=C(CSc1nnc(-c2ccc(F)cc2)o1)NC1CCCCC1	UHRF1 MBD2 ctr 35.0
CCC(C)COC(c1ccccc1)(c1ccccc1)C(Oc1nc(C)cc(C)n1)C(=O)O (stereo not drawn)	UHRF1 MBD2 ctr 41
CN(C)c1ccc(N=Nc2ccccc2C(=O)OCC(=O)NCC2CCCCC2)cc1	PLC-gamma1 inh 11
CCc1nnc(NC(=O)c2ccc(COc3ccccc3Cl)o2)s1	UHRF1 MBD2 ctr 28
O=C(NC1CC1c1ccccc1)N1CCC(c2nc3ccc(Cl)cc3[nH]2)CC1 (stereo not drawn)	none
COCC(=O)N1CC[C@H]2[C@@H]1c1cc(-c3cccc(OC)c3)ccc1N(C)[C@H]2CO	none
Cc1ccc(-n2c(SCC(=O)Nc3ccccc3-c3ccccc3)nnc2-c2ccccc2)cc1	none
Cc1ccc(-n2ncc(C(=O)Nc3cc(Cl)cc(Cl)c3)c2C2CCNCC2)cc1C	PLC-gamma1 inh 9.8
S=c1[nH]nc(-c2n[nH]c3c2CCC3)n1N=Cc1c[nH]c2ccccc12	none
CC(C)Cc1cc(C(=O)Nc2ccc(F)cc2F)no1	UHRF1 MBD2 ctr 24
O=C(O)c1ccc(OCc2ccc(C(=O)O)o2)cc1	none
CCOc1ccc2ccccc2c1/C=N/NC(=O)CNC(=O)c1ccccc1F	none
Cc1cc(C(=O)Nc2ccc(C(=O)O)cc2)c(C)o1	none
O=C1[C@@H](Oc2ccccc2)[C@@H](c2ccccc2)N1c1ccccc1	UHRF1 MBD2 ctr 22.4
Cc1ccc(C(=O)NC2CCS(=O)(=O)C2)cc1S(=O)(=O)N1CCOCC1 (stereo not drawn)	none
COC1=C(Br)C(=O)c2nc(C)ccc2C1=O	UHRF1 MBD2 ctr 38.5, PLC-gamma1 inh 15.2, LEDGF integ inh 65.3
COc1ccc2c(c1)CN1CN(CC(C)C)S(=O)(=O)CC21 (stereo not drawn)	none
CC(=O)NC(Cc1ccccc1C)C(=O)NC1CCN(c2c3c(nc4ncnn24)CCC3)CC1 (stereo not drawn)	UHRF1 MBD2 ctr 39
O=C(NC1CCCC1)C(c1cccnc1)N(Cc1ccccc1F)C(=O)c1csnn1 (stereo not drawn)	none
Cc1ccc(S(=O)(=O)N(CC(=O)NN=C2CCN(C)CC2)c2ccc(C(C)C)cc2)cc1	UHRF1 MBD2 ctr 34
CCCCn1nnnc1C1(C)CCC(=O)N1CCCN1CCOCC1 (stereo not drawn)	UHRF1 MBD2 ctr 22
S=C(NCCCCN(Cc1ccc(Cl)cc1)c1ccc(Br)cn1)NCCCc1cnc[nH]1	PLC-gamma1 inh 10
CC(O)c1cccc(NC(=O)Nc2cccc(NC(=O)Nc3cccc(C(C)O)c3)c2)c1 (stereo not drawn)	none
O=C(CCC1CCCCC1)Nc1nncs1	UHRF1 MBD2 ctr 26
COC(=O)c1ccc2c(C(C)c3ccccc3O)c[nH]c2c1 (stereo not drawn)	none
COc1ccc(C(=O)NNC(=O)CCCCC(=O)NNC(=O)c2ccc(OC)cc2)cc1	UHRF1 MBD2 ctr 22.2
O=c1cc(CSc2nnc(Nc3ccccc3)s2)nc2sccn12	none
O=C(O)Cc1c[nH]c2ccccc12	none
CC(C)C(NC(=O)c1ccccc1)C(=O)OCC(=O)N1CCCCC1 (stereo not drawn)	none
CC1=C(C(=O)N(C)C)CC(CC(=O)NCCc2ccccn2)C(=O)N1Cc1ccc(C(C)(C)C)cc1 (stereo not drawn)	UHRF1 MBD2 ctr 21
C[C@@H]1COc2cc(NCCO)ccc2S(=O)(=O)N1	UHRF1 MBD2 ctr 22
C[C@@H]1CN([C@H](C)CO)C(=O)c2cc(C#CC3CCCCC3)cnc2O[C@H]1CN(C)Cc1cccnc1	UHRF1 MBD2 ctr 23.3
CCC(=O)c1ccc(OCc2cn(CC(=O)c3ccc(O)cc3)nn2)cc1	UHRF1 MBD2 ctr 21.7
Cc1cccc(C)c1NC(=O)C1(C)CSCC(=O)N1CCOc1ccccc1 (stereo not drawn)	PLCb3 inh 11.1, PLC-gamma1 inh 12.3
C#CCOCCOCCOCCNc1nc(N2CCN(C(=O)[C@H](CCC(=O)O)n3cc([C@@H](N)CCCCN)nn3)CC2)nc(N2CCN(C(=O)[C@H](CCCCN)n3cc([C@@H](N)CC(N)=O)nn3)CC2)n1	UHRF1 MBD2 ctr 48
COc1ccc(N2C(=O)CC(NCc3cccs3)C2=O)cc1 (stereo not drawn)	PLC-gamma1 inh 11
Cn1c(=O)[nH]c(=O)c2c1nc(SCCN1CCOCC1)n2Cc1ccccc1	none
CN(CCNC(=O)CCCOc1cc(=O)n(C)c2ccccc12)Cc1ccccc1	UHRF1 MBD2 ctr 21
CCOc1ccc(N(CC(=O)Nc2c(C)n(C)n(-c3ccccc3)c2=O)S(=O)(=O)c2cccc3cccnc23)cc1	none
CC(CCN1CCC(C(O)(c2ccccc2)c2ccccc2)CC1)Oc1cccc(Br)c1 (stereo not drawn)	none
COc1c(C)cc(Br)cc1C(=O)Nc1ccccc1N1CCN(C(=O)c2ccccc2)CC1	UHRF1 MBD2 ctr 55
CC(=O)CC[C@H]1CC[C@]2(CCCN(C(=O)C3CCCCC3)C2)O1	none
O=C(O)c1cccc(-n2cccc2/C=C2/NC(=O)N(c3cccc(Cl)c3)C2=O)c1	UHRF1 MBD2 ctr 27
Cc1ccc(Cn2nnc3c2-c2ccccc2S(=O)(=O)N(C)C3)cc1	none
O=C(O)CCCCCN=Cc1c(O)c2ccccc2oc1=O	UHRF1 MBD2 ctr 23
CC(C)(C)OC(=O)n1ccc2ccc(-c3ccc4cc[nH]c4c3)cc21	none
CC1=C(C(=O)N(C)C)CC(CC(=O)NCCN2CCOCC2)C(=O)N1CCCN1CCCC1=O (stereo not drawn)	UHRF1 MBD2 ctr 22

Source: PubChem BioAssay
